Measurements reported in PubChem BioAssay.
The source made the active and inactive calls.

Assays:
[1] = test system: Plasmodium falciparum Sir2 (PF13_0152, Sir2A); experiment: Plasmodium falciparum Sir2A binding compounds – biochemical, small-molecule microarray, 635 nm fluorescence, primary screen (AID 1098); conditions: fluorescence 635 nm, higher = more signal;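 also: score merges spot fluorescence intensity with its signal-to-noise ratio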
[2] = probe aDKK1 binding to arrayed compounds – biochemical, biotinylated probe, 635/667 nm fluorescence, primary screen (AID 1099); conditions: small-molecule microarray, higher = more signal;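 also: score merges 667nm spot fluorescence with signal to noise across triplicate slides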
[3] = probe aCHRDL2 binding to arrayed compounds – biochemical, biotinylated probe, 635/667 nm fluorescence, primary screen (AID 1100); conditions: small-molecule microarray, higher = more signal
[4] = change in splice reporter luminescence, either direction, cell-based, HEK293, spliceosome inhibition project, primary screen (AID 1101); conditions: HEK293 splicing luciferase reporter, 24 h, higher = more signal, called active from +8 up or from −8 down;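 also: HEK293 cells carrying a splicing-competent luciferase reporter gene; test concentration not given here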
[5] = target: Fibroblast growth factor 10 (Homo sapiens) (UniProt O15520); experiment: compounds binding fibroblast growth factor 10 – biochemical, small-molecule microarray, 635 nm fluorescence, primary screen (AID 1102); conditions: FGF10 binding, fluorescence 635 nm, higher = more signal
[6] = test system: glycogen synthase kinase-3 (GSK3A per assay name; protocol says GSK3B); experiment: compounds binding glycogen synthase kinase-3 – biochemical, small-molecule microarray, 635 nm fluorescence, GSK3A, primary screen (AID 1103); conditions: fluorescence 635 nm, higher = more signal; also: the record names both GSK3A and GSK3B
[7] = target: Epidermal growth factor receptor (Homo sapiens) (UniProt P00533); experiment: compounds binding epidermal growth factor receptor – biochemical, small-molecule microarray, 635 nm fluorescence, primary screen (AID 1104); conditions: EGFR binding, higher = more signal;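 also: score merges 667 nm emission intensity with spot signal to noise over triplicate slides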
[8] = target: Follistatin-related protein 3 (Homo sapiens) (UniProt O95633); experiment: compounds binding follistatin-related protein 3 – biochemical, small-molecule microarray, 635 nm fluorescence, primary screen (AID 1105); conditions: FSTL3 binding, higher = more signal;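 also: score merges emission near 667 nm and signal to noise per printed spot across three slides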
[9] = target: Dickkopf-related protein 1 (Homo sapiens) (UniProt O94907); experiment: small molecules binding DKK1 protein – biochemical, small-molecule microarray, 635 nm fluorescence scan, primary screen (AID 1106); conditions: higher = more signal;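 also: score merges emission near 667 nm with signal to noise over three replicate slides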
[10] = test system: Inhibin beta A chain (activin A); experiment: small molecules binding activin A – biochemical, small-molecule microarray, 635 nm fluorescence scan, primary screen (AID 1107); conditions: INHBA, higher = more signal;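 also: mouse activin A protein probed at 4.33 µg/mL on printed slides; score merges bound-protein fluorescence near 667 nm with spot signal-to-noise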
[11] = test system: Human papillomavirus type 1a protein E7 (residues 44-93); experiment: small molecules binding HPV E7 44-93 – biochemical, small-molecule microarray, residues 44-93, 635 nm fluorescence, primary screen (AID 1108); conditions: fluorescence 635 nm, higher = more signal;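 also: E7 fragment applied at 1 µg/mL in TBST for 1 h at 4 C; score combines spot fluorescence with its signal to noise ratio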
[12] = hepatitis C replication reporter changes, two-sided – Huh7 cells, luciferase reporter, HCV replication inhibitor project, primary screen (AID 1109); conditions: Huh7 HCV replicon luciferase reporter, 48 h; higher = more signal;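 also: huh7 hepatoma cells harbouring a luciferase neomycin HCV replicon reporter; luciferase luminescence as measure of HCV replicon replication; test concentration not given here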
[13] = target: Left-right determination factor 2 (Homo sapiens) (UniProt O00292); experiment: small molecules binding LEFTY2 protein – biochemical, small-molecule microarray, 635 nm fluorescence scan, primary screen (AID 1110); conditions: higher = more signal
[14] = target: Calmodulin-1 (Homo sapiens) (UniProt P0DP23); experiment: small molecules binding calmodulin-1 with EGTA – biochemical, small-molecule microarray, Cy5-labelled CALM1, profiling panel (AID 1111); conditions: Cy5-CALM1 binding fluorescence, higher = more signal;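 also: labelled calmodulin applied in Tris saline Tween buffer holding calcium plus EGTA and DTT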
[15] = target: Calmodulin-1 (Homo sapiens) (UniProt P0DP23); experiment: small molecules binding Ca-loaded calmodulin-1 – biochemical, small-molecule microarray, Cy5-labelled CALM1, plus calcium, artefact control for SMM control-protein annotation, profiling panel (AID 1112); conditions: Cy5-CALM1 binding fluorescence, higher = more signal;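 also: score merges spot fluorescence with signal to noise from triplicate slides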
[16] = probe aWnt5a binding to arrayed compounds – biochemical, biotinylated probe, 635/667 nm fluorescence, primary screen (AID 1113); conditions: small-molecule microarray, higher = more signal;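 also: score merges 667 nm fluorescence intensity with signal-to-noise per printed feature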
[17] = probe aShh binding to arrayed compounds – biochemical, biotinylated probe, 635/667 nm fluorescence, primary screen (AID 1114); conditions: small-molecule microarray, higher = more signal;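 also: probe is biotin-labelled aShh protein from a stem cell growth factor screen; measures binding of labelled protein to compounds printed on the slide; score merges feature fluorescence at 667 nm with signal-to-noise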
[18] = probe aNog binding to arrayed compounds – biochemical, biotinylated probe, 635/667 nm fluorescence, primary screen (AID 1115); conditions: small-molecule microarray, higher = more signal;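 also: probe is biotinylated aNog protein used at 0.15 µg/mL for 1 h at 4 C; z-score combines 667 nm fluorescence of each spot with its signal to noise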
[19] = target: Torsin-1A-interacting protein 1 (Homo sapiens) (UniProt Q5JTV8); experiment: compound microarray binding of lysate hLAP1 – cell lysate, small-molecule microarray, COS7 lysate, 635/667 nm fluorescence, primary screen (AID 1116); conditions: 635 nm fluorescence, higher = more signal
[20] = target: Alpha-bungarotoxin (Bungarus multicinctus) (UniProt P60615); experiment: compounds binding labelled alpha-BTX control protein – biochemical, small-molecule microarray, Alexa647 label, 635/667 nm fluorescence, artefact control for SMM control protein annotation, profiling panel (AID 1117); conditions: alpha-BTX-A647 binding fluorescence, higher = more signal
Chain of Alpha-bungarotoxin (Bungarus multicinctus) (P60615 whole entry, looked up): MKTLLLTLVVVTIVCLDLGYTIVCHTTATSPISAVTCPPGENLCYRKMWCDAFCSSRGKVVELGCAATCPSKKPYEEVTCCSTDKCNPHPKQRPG

Chain of Left-right determination factor 2 (Homo sapiens) (O00292 whole entry, looked up): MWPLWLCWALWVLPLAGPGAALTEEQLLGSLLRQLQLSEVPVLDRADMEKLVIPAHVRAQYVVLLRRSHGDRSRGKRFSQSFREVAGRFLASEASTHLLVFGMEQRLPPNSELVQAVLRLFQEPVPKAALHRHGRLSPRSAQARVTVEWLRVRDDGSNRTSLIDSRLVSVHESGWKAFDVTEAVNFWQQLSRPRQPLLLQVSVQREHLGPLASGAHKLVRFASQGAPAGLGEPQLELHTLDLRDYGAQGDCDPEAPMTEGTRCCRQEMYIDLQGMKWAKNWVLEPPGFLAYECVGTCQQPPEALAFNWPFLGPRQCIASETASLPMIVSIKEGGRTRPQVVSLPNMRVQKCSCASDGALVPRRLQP
Chain of Follistatin-related protein 3 (Homo sapiens) (O95633 whole entry, looked up): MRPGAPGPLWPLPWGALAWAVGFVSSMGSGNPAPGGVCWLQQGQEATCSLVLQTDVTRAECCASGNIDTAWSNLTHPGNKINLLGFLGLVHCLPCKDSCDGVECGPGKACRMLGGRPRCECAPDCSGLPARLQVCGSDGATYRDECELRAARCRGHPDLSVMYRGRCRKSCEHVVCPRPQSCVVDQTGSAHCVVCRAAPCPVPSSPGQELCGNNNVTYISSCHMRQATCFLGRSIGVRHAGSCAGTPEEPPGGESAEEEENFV
Chain of Dickkopf-related protein 1 (Homo sapiens) (O94907 whole entry, looked up): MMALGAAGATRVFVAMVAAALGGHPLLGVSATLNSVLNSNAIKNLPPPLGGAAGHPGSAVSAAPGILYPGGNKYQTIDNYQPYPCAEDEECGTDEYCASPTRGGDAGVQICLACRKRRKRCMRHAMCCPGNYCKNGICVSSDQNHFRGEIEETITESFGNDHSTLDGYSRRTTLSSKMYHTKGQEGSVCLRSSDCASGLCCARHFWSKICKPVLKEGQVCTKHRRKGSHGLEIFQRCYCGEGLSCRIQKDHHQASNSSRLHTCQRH
Chain of Epidermal growth factor receptor (Homo sapiens) (P00533 whole entry, looked up): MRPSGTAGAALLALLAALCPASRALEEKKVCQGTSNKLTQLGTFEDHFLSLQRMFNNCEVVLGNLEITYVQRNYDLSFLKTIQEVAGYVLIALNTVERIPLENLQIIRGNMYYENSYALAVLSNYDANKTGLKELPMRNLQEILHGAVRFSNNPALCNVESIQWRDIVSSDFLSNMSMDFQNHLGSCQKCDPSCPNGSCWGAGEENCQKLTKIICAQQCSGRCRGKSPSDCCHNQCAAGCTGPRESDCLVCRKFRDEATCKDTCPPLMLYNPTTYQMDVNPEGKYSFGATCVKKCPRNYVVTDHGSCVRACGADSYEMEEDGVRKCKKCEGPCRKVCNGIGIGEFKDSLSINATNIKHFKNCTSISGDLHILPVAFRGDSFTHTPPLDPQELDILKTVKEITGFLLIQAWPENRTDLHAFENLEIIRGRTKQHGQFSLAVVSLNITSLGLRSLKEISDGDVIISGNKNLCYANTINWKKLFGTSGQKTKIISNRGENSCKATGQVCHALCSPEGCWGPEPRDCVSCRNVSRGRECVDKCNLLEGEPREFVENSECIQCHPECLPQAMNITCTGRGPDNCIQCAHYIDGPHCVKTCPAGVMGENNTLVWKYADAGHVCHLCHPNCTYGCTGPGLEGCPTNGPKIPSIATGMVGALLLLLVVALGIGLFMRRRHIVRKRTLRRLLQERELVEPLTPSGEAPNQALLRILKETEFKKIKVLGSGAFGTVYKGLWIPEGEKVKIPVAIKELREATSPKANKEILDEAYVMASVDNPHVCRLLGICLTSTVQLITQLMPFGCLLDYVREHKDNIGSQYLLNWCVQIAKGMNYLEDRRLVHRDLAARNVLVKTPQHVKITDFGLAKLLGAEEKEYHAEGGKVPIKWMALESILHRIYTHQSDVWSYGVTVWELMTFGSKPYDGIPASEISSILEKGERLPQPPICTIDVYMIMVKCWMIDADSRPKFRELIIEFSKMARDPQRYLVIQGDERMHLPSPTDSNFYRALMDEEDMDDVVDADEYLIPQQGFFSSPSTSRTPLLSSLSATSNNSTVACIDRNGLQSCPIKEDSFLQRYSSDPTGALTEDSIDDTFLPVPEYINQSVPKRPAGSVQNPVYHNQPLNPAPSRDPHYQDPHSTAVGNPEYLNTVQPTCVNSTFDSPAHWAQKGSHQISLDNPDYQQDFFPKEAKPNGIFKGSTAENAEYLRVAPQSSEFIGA
Chain of Fibroblast growth factor 10 (Homo sapiens) (O15520 whole entry, looked up): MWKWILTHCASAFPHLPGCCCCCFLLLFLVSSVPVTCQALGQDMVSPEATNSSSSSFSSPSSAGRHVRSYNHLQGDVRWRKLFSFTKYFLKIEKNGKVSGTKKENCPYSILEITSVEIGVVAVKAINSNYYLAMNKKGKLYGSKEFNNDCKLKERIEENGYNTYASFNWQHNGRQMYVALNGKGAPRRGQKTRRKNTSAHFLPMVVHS
Chain of Torsin-1A-interacting protein 1 (Homo sapiens) (Q5JTV8 whole entry, looked up): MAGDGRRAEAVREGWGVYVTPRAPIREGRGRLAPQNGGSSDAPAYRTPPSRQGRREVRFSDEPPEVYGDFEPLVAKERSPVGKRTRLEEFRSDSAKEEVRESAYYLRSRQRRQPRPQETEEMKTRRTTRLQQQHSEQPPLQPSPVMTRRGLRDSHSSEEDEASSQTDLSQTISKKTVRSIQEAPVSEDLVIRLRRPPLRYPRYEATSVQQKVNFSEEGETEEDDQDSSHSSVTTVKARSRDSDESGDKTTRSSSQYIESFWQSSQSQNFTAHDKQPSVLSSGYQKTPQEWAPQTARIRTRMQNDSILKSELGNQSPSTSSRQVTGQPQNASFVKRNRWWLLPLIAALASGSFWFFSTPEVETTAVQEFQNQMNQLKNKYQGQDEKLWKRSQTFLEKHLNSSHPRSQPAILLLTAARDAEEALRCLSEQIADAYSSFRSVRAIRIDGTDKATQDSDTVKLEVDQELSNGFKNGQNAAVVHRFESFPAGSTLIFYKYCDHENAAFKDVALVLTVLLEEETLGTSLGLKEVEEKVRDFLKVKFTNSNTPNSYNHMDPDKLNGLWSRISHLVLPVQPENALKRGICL

SMILES | composite z-score [1] | composite z-score [2] | composite z-score [3] | z-score [4] | composite z-score [5] | composite z-score [6] | composite z-score [7] | composite z-score [8] | composite z-score [9] | composite z-score [10] | composite z-score [11] | z-score [12] | composite z-score [13] | composite z-score [14] | composite z-score [15] | composite z-score [16] | composite z-score [17] | composite z-score [18] | composite z-score [19] | composite z-score [20]
CC(C)(C)OC(=O)CC[C@@]1(C(=O)NCC(O)CO)N=C(c2ccc(OCCCO)cc2)O[C@@H]1c1ccccc1 (stereo not given in full) | 0.317 | 0.652 | 0.811 | -0.658 (inactive) | 0.989 | 0.0733 | -1.19 | -0.583 | -0.693 | 0.203 | 1.36 | 0.821 | -0.452 | -0.0155 | 0.924 | -0.0685 | 0.223 | 0.487 | 3.12 | 1.04
COc1ccc([Si](C)(C)[C@@H]2[C@@H](CCO)O[C@]3(C(=O)N(Cc4ccccc4)c4ccc(N(C=O)c5ccccc5)cc43)[C@H]2C)cc1 | 0.622 | -0.185 | -0.025 | -1.1 (inactive) | 0.454 | -0.141 | 0.012 | -0.0895 | 0.169 | 0.328 | -0.736 | -4.14 | 0.391 | 0.194 | 0.841 | -0.117 | 0.0684 | -0.0036 | 0.301 | -0.525
COC(=O)[C@@]1(Cc2ccc(F)cc2)[C@H]2c3cc(C(=O)N4CCCC4)n(Cc4ccc(Cl)c(C(F)(F)F)c4)c3C[C@H]2CN1C(=O)c1ccccc1 | 1.11 | 2.11 | 1.58 | -0.767 (inactive) | 0.879 | 0.864 | 0.477 | 1.18 | -0.652 | 0.864 | 1.37 | -2.42 | 0.04 | 2.51 | 1.42 | 0.963 | 2.64 | 1.16 | 1.68 | 1.57
C=C(/C(=C/C[C@@H](OC(C)=O)c1ccc(CO)o1)c1cnc2ccccc2c1)C(C)C | 1.18 | -0.198 | -0.541 | -0.541 (inactive) | 1.66 | 1.32 | 0.792 | 1.45 | 1.24 | 1.39 | 1.09 | -2.37 | 1.06 | 0.384 | -1.12 | -0.0346 | 0.123 | 0.153 | 1.24 | 0.818
O=C1O[C@@H](c2ccccc2)[C@@H](c2ccccc2)N2[C@@H](c3ccc(O)cc3)[C@]3(C(=O)Nc4ccc(C#CCCO)cc43)[C@@H](C(=O)O)[C@H]12 | 1.67 | 2.56 | 1.64 | -0.545 (inactive) | 0.472 | -0.2 | 0.363 | 1.13 | -0.107 | 1.76 | 0.449 | 0.386 | -0.233 | 2.19 | 0.933 | 0.485 | 0.86 | 2.63 | 1.66 | 2.14
